Compound activity: PubChem, several laboratories
Compounds with a hit are over-represented: about 2.4% of the library has one in this group of screens.
HSF1 activator – increases HSF-1 driven luciferase reporter signal. NIH3T3-HGL HSF-1 luciferase reporter, MG132, 8 h; 100% = twice DMSO control signal. activation, % at 9 µM. 300,000 tested, 1.7% active. AID 504408;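 active = mean replicate activation of at least 50% with a set share of replicates each reaching 50%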
TLR9-MyD88 inh – blocks human TLR9 binding to MyD88 | CHO BLA complementation TLR9-MyD88, CCF4 FRET ratio | 340,000 tested, 0.21% active | inhibition, % at 4.98 µM | AID 504734 | Q9NR96+Q99836;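 active = inhibition above the mean over all tested compounds plus 3 SD, cut at about 21% in these data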
TLR4 MyD88 comp – blocks binding of human TLR4 to MyD88. O00206+Q99836. HeLa CL3-4 TLR4/MyD88 BLA complementation, FRET ratio. AID 861. 200,000 tested, 0.18% active. inhibition, % at 8.4 µM; in the data active = inhibition above about 25%
HSF1 inhib – HSF1 inhibition | NIH3T3-HGL HSE-luciferase, MG132-induced, luminescence 8 h; stronger effect = lower value | activity change, negative = inhibition, % at 7.5 µM (by protocol) | 300,000 tested, 0.77% active | AID 2098;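 active = more than half of replicate wells show activity change below -50%, luminescence cut by over half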;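 also: luciferase reports HSF-1 transcriptional activity via heat shock element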
NOD2-RIPK2 inh – blocks binding of human NOD2 to RIPK2; inhibition, % at 4.98 µM; AID 624267; 360,000 tested, 0.38% active; CHO BLA complementation NOD2-RIPK2, CCF4 ratio; in the data active = inhibition above about 21%
A number is an active result; – = inactive; · = not tested or not shown.

SMILES	HSF1 activator	TLR9-MyD88 inh	TLR4 MyD88 comp	HSF1 inhib	NOD2-RIPK2 inh
O=C(Nc1cccs1)Nc1ccc(F)cc1F	98	–	–	–	–
O=C(NCC(c1ccco1)N1CCCCC1)c1ccc([N+](=O)[O-])s1 (centres undefined)	·	·	·	·	–
O=C(Nc1ccccn1)C1CCN(S(=O)(=O)c2ccc(Cl)cc2)CC1	–	–	·	–	–
CC(C)c1ccc(-n2c(-c3ccccc3)c[n+]3c2CCc2ccccc2-3)cc1	–	–	–	–	–
Cc1ccc(-c2nn(-c3ccccc3)cc2CN(C)C(=O)CCC(=O)O)cc1C	–	–	–	-55.3	–
Brc1c(CSc2nc3ccccc3s2)nc2ncccn12	65.8	–	–	–	–
CCC(=O)Nc1cccc(C(=O)/C=C/c2ccc(F)cc2)c1	75	–	–	–	–
S=C(N/N=C/c1ccccc1Cl)Nc1ccccc1	72.4	–	–	–	–
O=C(Nc1ccc2c(c1)CCC2)c1ccccc1Br	53.8	–	–	–	–
COc1ccc(OC)c(N(C(=O)c2snc(C(N)=O)c2N)C(C(=O)NCc2ccccc2)c2ccc(O)cc2)c1 (centres undefined)	–	–	·	–	–
COc1ccccc1N1CCN(C(=O)COc2cc(C)ccc2C)CC1	–	–	–	–	–
CC1=C(C)/C(=N\OS(=O)(=O)c2ccccc2)C=CC1=O	–	–	–	–	76
Cc1ccc(C(=O)Nc2ccccc2N2CCCC2)s1	·	–	·	·	–
Cc1cc(C(=O)Nc2ccccc2[N+](=O)[O-])cs1	–	–	·	–	–
COc1cc(NC(=O)c2cc3c(C)nc4ccccc4c3o2)cc(OC)c1OC	–	–	–	-51.2	–
Cc1ccsc1C(=O)N1CCC1(C)C(=O)NS(=O)(=O)c1cccc(F)c1 (centres undefined)	·	·	·	·	–
Nc1cn(C2OC(CO)C(O)C2O)c(=O)[nH]c1=O (centres undefined)	–	–	·	–	–
COC(=O)C(=Cc1ccc(OCc2ccc([N+](=O)[O-])cc2)c(OC)c1)C(=O)OC	277.9	–	–	–	–
O=C1Nc2c(Cl)cc(Cl)cc2C1=O	·	–	·	·	–
O=[N+]([O-])c1nccn1CCCCCCN1CCOCC1	·	·	·	·	–
COc1ccc(NC2=C(Cl)C(=O)N(CCc3ccccc3)C2=O)c(OC)c1	–	–	–	–	–
Cc1ccc2c(CN3CCN(S(=O)(=O)/C=C/c4ccccc4)CC3)cc(=O)oc2c1	78	–	–	–	–
Cc1cc(C(=O)CSc2nc3ccccc3[nH]2)c(C)n1CC1CCCO1 (centres undefined)	–	–	–	-54	–
CSc1ncccc1C(=O)OCC(=O)c1ccccc1Br	54	–	–	–	–
CCN(CC)C(=O)CN(Cc1ccccc1)S(=O)(=O)c1ccc(F)cc1	–	–	–	–	–
SMILES	HSF1 activator	TLR9-MyD88 inh	TLR4 MyD88 comp	HSF1 inhib	NOD2-RIPK2 inh
COc1cccc(CC2(CO)CCN(S(=O)(=O)c3ccc(OC)cc3OC)CC2)c1	–	–	·	-55.9	–
Cc1cc(C(=O)N2CCc3c([nH]c4ccccc34)C2c2cccc(Cl)c2)nn1C (centres undefined)	–	–	–	–	–
CC(=O)Nc1ccc(S(=O)(=O)O)c(OC(C)=O)c1	·	–	·	·	–
CCCCN(C(=O)COc1ccc(C)cc1OC)c1c(N)n(CCC)c(=O)[nH]c1=O	–	–	·	-69.1	–
COc1ccc(C2=CC(=O)CC(c3ccc(F)cc3)C2)cn1 (centres undefined)	61.1	–	·	–	–
O=C(CCCSc1nc2ccccc2[nH]1)NCc1ccco1	68	–	–	–	–
CCOC(=O)C1CCCN(C(=O)C(CCSC)NC(=O)COc2ccccc2)C1 (centres undefined)	·	–	·	·	–
CCN1C(=O)c2cccc3c(Cl)ccc(c23)C1=O	–	–	–	–	–
COc1ccc2[nH]c(=O)c(CN(Cc3ccco3)C(c3nnnn3Cc3ccccc3)C(C)C)cc2c1 (centres undefined)	–	–	–	–	–
O=c1c2sc(-c3ccccc3)cc2nc2n1CCCCC2	55	–	·	–	–
CCNC(=S)Nc1cc(OC)c(NC(=O)c2ccco2)cc1OC	–	–	–	–	–
CCOC(=O)C(C)Oc1cc(Cl)c(C=O)cc1OC (centres undefined)	51	–	–	–	–
Cc1ccsc1/C=N/NC(=O)c1sccc1C	64	–	–	–	–
COc1ccccc1OCC(=O)NC1CCSc2ccccc21 (centres undefined)	·	–	·	·	–
CCN(CC)C(=O)c1cccc(-c2csc(C(O)c3ccc(F)cc3)n2)c1 (centres undefined)	·	·	·	·	–
S=C(Nc1ccc(Cl)cc1)Nc1cccc2cnccc12	61	–	–	–	–
O=C(OCc1nnc(-c2ccccc2)o1)C1CC(=O)N(CCc2ccccc2)C1 (centres undefined)	·	–	·	·	–
O=C(Nc1ccc([N+](=O)[O-])cc1)C1C(c2ccccc2)=C1c1ccccc1	178	–	–	–	–
COc1cccc(C(NC(C)=O)c2nc(-c3cccc(C(C)C)c3)cs2)c1 (centres undefined)	·	·	·	·	–
O=C(CC(O)CCc1ccccc1)c1ccc(O)cc1 (centres undefined)	·	–	·	·	–
COc1cccc(/C=N/NC(=S)NC2CC3CC2C2C=CCC32)c1O (centres undefined)	105	–	·	–	–
Cc1ccc(C2=NN(C(=S)Nc3ccccc3)C(c3ccco3)C2)cc1 (centres undefined)	60.6	–	–	–	–
CC(C)c1ccc(/C=C2\C(=O)N(CCN3CCOCC3)C(=S)N2C)cc1	66.3	·	–	–	–
COc1ccccc1N1CCN(C(CNS(=O)(=O)c2ccccc2)c2ccccc2)CC1 (centres undefined)	57	–	·	–	–
CCc1nc2ccc(C(=O)NCc3ccccc3OC)cn2c1N(C)Cc1ccc(OC)cc1	·	·	·	·	–
SMILES	HSF1 activator	TLR9-MyD88 inh	TLR4 MyD88 comp	HSF1 inhib	NOD2-RIPK2 inh
CC1(C)CC(CCN)(Cc2ccccc2Cl)CCO1 (centres undefined)	60	–	·	–	–
COc1ccc(-c2cn3cc(C(F)(F)F)cc(Cl)c3n2)cc1	–	–	–	–	–
COc1ccc(C(=O)Nc2ccccc2C(N)=O)cc1	–	–	–	–	–
O=C(N/N=C/c1ccc(Cl)cc1Cl)c1cccc(F)c1	56	–	–	–	–
Cc1ccccc1NS(=O)(=O)c1cccc(C(=O)Nc2cccc(C(=O)O)c2)c1	–	–	·	–	–
CCOC(=O)Cc1csc(NC(=O)c2ccoc2C)n1	57.4	–	–	–	–
Cc1ccc(/C=N/NC(=O)c2ccncc2)s1	–	–	·	–	–
CCOC(=O)N/C(N)=N/c1nc2ccccc2s1	53	–	–	–	–
COc1ccc(-c2noc(CCN3C(=O)c4ccccc4C3=O)n2)cc1OC	87	–	–	–	–
